Assay [1] can be described thus: antimalarial activity against Dd2 strain (AID 2302;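 active = growth inhibition above 50% at the single 2 µM test dose, taken to imply half-maximal potency below 2 µM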;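 also: 0% = DMSO untreated growth and 100% = chloroquine plus artemisinin killed control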). The settings on record: P. falciparum Dd2 in RBCs, LDH growth readout, 72 h; at 2 µM; active compounds read high.
The nature of assay [2]: HepG2 cytotoxicity, primary screen, cytotoxicity control for P. falciparum antimalarial project, cell-based, ATP luminescence (AID 2303;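 active = inhibition above 50%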;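 also: 0% = DMSO wells and 100% = digitonin-killed cells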). Particulars: HepG2 viability, 24-48 h, at 10 µM, active compounds read high.
Assay [3] has as its target L-lactate dehydrogenase (Plasmodium falciparum (isolate CDC / Honduras)) (UniProt Q27743). In words: PfLDH activity inhibition – cell lysate, 3D7 strain, counter-screen for P. falciparum growth inhibition project (AID 2304).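 Also: 0% = vehicle and 100% = reference inhibitor.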 The settings on record: P. falciparum 3D7 crude extract, LDH APAD/NBT absorbance; at 2 µM; active compounds read high. A general note: The purpose of a counterscreen is to sort out artefacts and off-target activity.

Assay [4] can be described thus: inhibition of 3D7 malaria parasite growth – strain 3D7 (AID 2306).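 Also: 0% = DMSO wells and 100% = chloroquine plus artemisinin control wells.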 The settings on record: P. falciparum 3D7 erythrocytic growth, LDH absorbance, 72 h; at 2 µM; active compounds read high.
Assay [5] deals with Calcium-dependent protein kinase 1 (Plasmodium falciparum (isolate 3D7)) (UniProt P62344). In words: PfCDPK1 kinase inhibitors, biochemical, TCAMS library (AID 1159585; cut-off not given, nearly all actives have IC50 up to about 0.98 µM;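 also: inhibitors leave more ATP so luminescence rises with inhibition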). Particulars: recombinant PfCDPK1, Kinase-Glo ATP depletion luminescence.
Sequence of Calcium-dependent protein kinase 1 (Plasmodium falciparum (isolate 3D7)) (P62344 whole entry, looked up): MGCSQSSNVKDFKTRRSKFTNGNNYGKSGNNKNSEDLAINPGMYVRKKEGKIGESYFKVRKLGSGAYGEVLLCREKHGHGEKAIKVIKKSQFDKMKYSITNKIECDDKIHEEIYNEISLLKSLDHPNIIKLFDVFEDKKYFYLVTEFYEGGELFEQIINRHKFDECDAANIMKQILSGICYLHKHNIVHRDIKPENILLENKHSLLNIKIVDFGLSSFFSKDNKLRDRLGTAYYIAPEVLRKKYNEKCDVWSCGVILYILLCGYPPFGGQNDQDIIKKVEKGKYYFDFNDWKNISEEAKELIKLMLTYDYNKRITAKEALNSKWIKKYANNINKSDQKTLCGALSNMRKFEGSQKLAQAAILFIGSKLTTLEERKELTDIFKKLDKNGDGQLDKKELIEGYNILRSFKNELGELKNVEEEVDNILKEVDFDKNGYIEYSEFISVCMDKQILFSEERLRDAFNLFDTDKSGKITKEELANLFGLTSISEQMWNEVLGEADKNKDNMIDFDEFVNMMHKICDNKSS
Assay [6] addresses Plasmodium falciparum protein kinase 6 (PK6, PF3D7_1337100) (UniProt Q8IDW1). The assay can be described thus: PfPK6 kinase inhibitors, biochemical, TCAMS library (AID 1159586). Particulars: recombinant PfPK6, Kinase-Glo ATP depletion luminescence. In general terms: Kinase-Glo measures the ATP left after a reaction by luminescence.
In assay [7] the target is Protein kinase 7 (PK7), Plasmodium falciparum 3D7 (PF3D7_0213400) (UniProt Q7YTF7). The assay can be described thus: inhibition of Plasmodium PK7 catalytic activity – biochemical, TCAMS antimalarial set, Kinase-Glo luminescence (AID 1159587). The settings on record: recombinant PfPK7, Kinase-Glo ATP depletion luminescence.
Sequence of Protein kinase 7 (PK7), Plasmodium falciparum 3D7 (PF3D7_0213400) (Q7YTF7 1-343): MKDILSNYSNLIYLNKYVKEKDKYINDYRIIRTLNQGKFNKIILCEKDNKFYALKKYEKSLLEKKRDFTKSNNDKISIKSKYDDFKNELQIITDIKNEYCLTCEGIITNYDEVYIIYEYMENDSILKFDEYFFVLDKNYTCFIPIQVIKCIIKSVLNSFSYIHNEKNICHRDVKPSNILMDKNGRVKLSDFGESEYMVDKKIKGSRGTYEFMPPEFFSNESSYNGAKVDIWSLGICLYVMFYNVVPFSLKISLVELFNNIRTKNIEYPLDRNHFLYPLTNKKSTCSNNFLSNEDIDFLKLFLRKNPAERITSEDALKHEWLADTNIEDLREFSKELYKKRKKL
Assay [8] addresses Calcium-dependent protein kinase 4 (Plasmodium falciparum (isolate 3D7)) (UniProt Q8IBS5). In words: PfCDPK4 kinase inhibitors, biochemical, TCAMS library (AID 1159588; cut-off not given, nearly all actives have IC50 up to about 0.91 µM). The settings on record: recombinant PfCDPK4, Kinase-Glo ATP depletion luminescence.

SMILES strings stand for the structures. Unmarked numbers belong to inactive results. For some of these results: Entries with a potency or affinity are not part of this list. Active and inactive are the calls of the source. Unless noted, no rule for the calls is given here.

A word on the inhibition: it is the change of the read-out against control, counted positive when it falls.

Sequence of Plasmodium falciparum protein kinase 6 (PK6, PF3D7_1337100) (Q8IDW1 1-305): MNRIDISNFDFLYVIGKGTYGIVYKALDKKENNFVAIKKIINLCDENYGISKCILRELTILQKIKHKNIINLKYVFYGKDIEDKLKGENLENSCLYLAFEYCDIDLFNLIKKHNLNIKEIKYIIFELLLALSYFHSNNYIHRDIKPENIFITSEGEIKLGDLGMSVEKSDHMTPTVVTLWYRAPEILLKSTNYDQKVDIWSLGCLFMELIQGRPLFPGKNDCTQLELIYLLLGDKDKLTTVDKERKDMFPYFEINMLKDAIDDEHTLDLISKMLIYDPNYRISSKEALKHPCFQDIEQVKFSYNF
Sequence of Calcium-dependent protein kinase 4 (Plasmodium falciparum (isolate 3D7)) (Q8IBS5 whole entry, looked up): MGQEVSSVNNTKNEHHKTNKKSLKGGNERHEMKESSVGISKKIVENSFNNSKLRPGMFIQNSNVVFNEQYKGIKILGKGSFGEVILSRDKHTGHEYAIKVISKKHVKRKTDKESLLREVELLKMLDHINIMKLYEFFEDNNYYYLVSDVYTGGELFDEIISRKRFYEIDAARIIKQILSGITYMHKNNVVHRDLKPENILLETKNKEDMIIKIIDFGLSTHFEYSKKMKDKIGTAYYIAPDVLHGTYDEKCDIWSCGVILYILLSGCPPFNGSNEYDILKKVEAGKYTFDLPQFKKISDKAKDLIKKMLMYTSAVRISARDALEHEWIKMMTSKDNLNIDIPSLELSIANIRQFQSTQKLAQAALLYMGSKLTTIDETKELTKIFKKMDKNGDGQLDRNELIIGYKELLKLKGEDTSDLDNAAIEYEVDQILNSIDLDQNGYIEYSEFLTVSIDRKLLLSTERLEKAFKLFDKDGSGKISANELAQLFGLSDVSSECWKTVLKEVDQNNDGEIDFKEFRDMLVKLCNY
Sequence of L-lactate dehydrogenase (Plasmodium falciparum (isolate CDC / Honduras)) (Q27743 whole entry, looked up): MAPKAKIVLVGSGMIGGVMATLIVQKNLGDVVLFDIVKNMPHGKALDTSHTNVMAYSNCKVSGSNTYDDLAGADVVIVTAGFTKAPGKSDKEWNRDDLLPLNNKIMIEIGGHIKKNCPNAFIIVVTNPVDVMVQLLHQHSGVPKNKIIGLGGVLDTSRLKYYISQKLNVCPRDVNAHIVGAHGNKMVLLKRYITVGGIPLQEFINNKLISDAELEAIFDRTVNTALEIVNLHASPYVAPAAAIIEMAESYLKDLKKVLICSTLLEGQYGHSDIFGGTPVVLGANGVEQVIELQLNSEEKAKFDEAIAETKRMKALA

With `Cc1ccc(C(=O)Nc2cccc(CN3CCCN(Cc4ccc(O)cc4)CC3)c2)s1`, the growth inhibition in assay [1] is 23%; in assay [4], 90% (active). Moreover, the inhibition is 17% in assay [2] and -4% in assay [3]. In addition, the result in assay [5], in assay [6], in assay [7] and in assay [8] was inactive.

As to `COCCNCc1ccc(-c2ccc3c(Nc4ccc(Cl)cc4F)ccnc3c2)o1`, the growth inhibition in assay [1] and in assay [4] was 100% (active) each time. Also, the inhibition was 15% in assay [2] and -2% in assay [3]. Besides, the result in assay [5], in assay [6], in assay [7] and in assay [8] was inactive.

Regarding `O=C(CC1CCCCC1)NCC(NCCCNc1cc(=O)c2ccccc2[nH]1)c1cc(Br)cc(Br)c1` (stereo not given), the growth inhibition was 52% (active) in assay [1] and 95% (active) in assay [4]. Further, the inhibition is 8% in assay [2] and 0% in assay [3]. Moreover, the result in assay [5], in assay [6], in assay [7] and in assay [8] was inactive.

For `COc1ccc(NC(=O)c2ccc(Br)c(C)c2)cc1N1CCN(Cc2ccccc2)CC1`, the growth inhibition in assay [1] is 3%; in assay [4], 95% (active). Besides, the figures for the inhibition in assay [2] and in assay [3] were -2% and 0%, respectively. Besides, the result in assay [5], in assay [6], in assay [7] and in assay [8] was inactive.

With `COc1ccc2ncc(F)c([C@@H](O)CN3CCC(NCc4cc5c(cn4)OCS5)CC3)c2c1`, the growth inhibition in assay [1] is 98% (active); in assay [4] it was 103% (active). Further, the inhibition is 16% in assay [2] and -2% in assay [3]. The result in assay [5], in assay [6], in assay [7] and in assay [8] was inactive.

For `COc1cccc2cc(C(=O)N[C@@H](CC(C)C)C(=O)N[C@H](/C=N/N3CCCC3=O)Cc3ccccc3)oc12`, the figures for the growth inhibition in assay [1] and in assay [4] were 80% (active) and 96% (active), respectively. Besides, the inhibition in assay [2] and in assay [3] was 5% throughout. Further, the outcome in assay [5], in assay [6], in assay [7] and in assay [8] was inactive.

As for `Cc1c(Cl)ccc2c(C(=O)Nc3ccncc3)cc(-c3cccnc3)nc12`, the results for the growth inhibition in assay [1] and in assay [4] were 83% (active) and 99% (active), respectively. The results for the inhibition in assay [2] and in assay [3] were 16% and -3%, respectively. Moreover, the result in assay [5], in assay [6], in assay [7] and in assay [8] was inactive.

Consider `N#Cc1ccc(N(CCOc2ccc(Cl)c(Cl)c2)Cc2ccccc2C(F)(F)F)cc1C(F)(F)F`, for which the growth inhibition was 57% (active) in assay [1] and 90% (active) in assay [4]. The inhibition in assay [2] is 13%; in assay [3], -2%. In addition, the result in assay [5], in assay [6], in assay [7] and in assay [8] was inactive.

For `N=c1n(Cc2ccccc2)c2ccccc2n1CC(O)c1ccc(Cl)cc1` (stereo not given), the growth inhibition in assay [1] was 75% (active); in assay [4], 96% (active). For the same molecule, the figures for the inhibition in assay [2] and in assay [3] were 26% and -1%, respectively. For the same molecule, the outcome in assay [5], in assay [6], in assay [7] and in assay [8] was inactive.

For the molecule `COc1ccc2nc3cc(Cl)ccc3c(NCCCCN3CCNCC3)c2c1`, the growth inhibition in assay [1] is 75% (active); in assay [4], 102% (active). Further, the inhibition in assay [2] was 29%; in assay [3] it was -5%. Moreover, the outcome in assay [5], in assay [6], in assay [7] and in assay [8] was inactive.

In the case of `N#Cc1ccc(-c2nc3c(N4CCCC4)cccc3n2CCNCc2ccccc2)cc1`, the growth inhibition in assay [1] was 99% (active); in assay [4], 100% (active). The inhibition is 2% in assay [2] and -3% in assay [3]. The result in assay [5], in assay [6], in assay [7] and in assay [8] was inactive.

For the molecule `Cc1ccc(C(O)CNc2ccnc(Nc3cccc(-c4csc(C)n4)c3)n2)cc1` (stereo not given), the growth inhibition is 31% in assay [1] and 92% (active) in assay [4]. Also, the inhibition is 17% in assay [2] and -2% in assay [3]. Also, the result in assay [5], in assay [6], in assay [7] and in assay [8] was inactive.

`CCCCN=C(N)c1ccc(OCCCCCOc2ccc(C(N)=NCCCC)cc2)cc1`: the growth inhibition in assay [1] and in assay [4] was 99% (active) throughout. Also, the inhibition in assay [2] is 19%; in assay [3], -4%. The result in assay [5], in assay [6], in assay [7] and in assay [8] was inactive.

`Cc1noc(C)c1-c1ccc2c(Nc3ccc(Cl)cc3)c(C(N)=O)cnc2c1`: the growth inhibition in assay [1] was 67% (active); in assay [4] it was 94% (active). For the same molecule, the inhibition in assay [2] was 9%; in assay [3] it was 7%. Also, the outcome in assay [5], in assay [6], in assay [7] and in assay [8] was inactive.

Take `Cc1cccc2[nH]cc(C3CCN(CCC4CCN(C(=O)/C=C/c5ccc(Cl)c(Cl)c5)CC4)CC3)c12`: the figures for the growth inhibition in assay [1] and in assay [4] were 8% and 91% (active), respectively. For the same molecule, the inhibition in assay [2] is 13%; in assay [3], 2%. Besides, the result in assay [5], in assay [6], in assay [7] and in assay [8] was inactive.

For `NC(=NCc1ccccc1)Nc1cccc(Cc2ccccc2)n1`, the growth inhibition in assay [1] is 52% (active); in assay [4], 85% (active). In addition, the inhibition in assay [2] is 57% (active); in assay [3] it was 0%. The outcome in assay [5], in assay [6], in assay [7] and in assay [8] was inactive.

Regarding `O=[N+]([O-])c1cccc(CNCC2CCN(CC3CCCCC3)CC2)c1`, the growth inhibition in assay [1] is 14%; in assay [4] it was 90% (active). In addition, the inhibition in assay [2] was 11%; in assay [3], 2%. In addition, the result in assay [5], in assay [6], in assay [7] and in assay [8] was inactive.

Regarding `NC(=O)c1sc(-n2cnc3ccccc32)cc1OCc1ccccc1[N+](=O)[O-]`, the figures for the growth inhibition in assay [1] and in assay [4] were 46% and 99% (active), respectively. In addition, the values for the inhibition in assay [2] and in assay [3] were 10% and -2%, respectively. Also, the outcome in assay [5], in assay [6], in assay [7] and in assay [8] was inactive.

For `N#Cc1ccc(-c2cnc3ccc(NCc4ccc(S(N)(=O)=O)cc4)nn23)cc1`, the growth inhibition is 100% (active) in assay [1] and 98% (active) in assay [4]. Besides, the inhibition in assay [2] was 7%; in assay [3], 5%. Moreover, the outcome in assay [5], in assay [6], in assay [7] and in assay [8] was inactive.

Take `COc1cccc(C2(c3cccc(OC)c3)N=C(N)N(CCCc3ccccc3)C2=O)c1`: the growth inhibition in assay [1] is 93% (active); in assay [4], 98% (active). Moreover, the inhibition is 3% in assay [2] and 4% in assay [3]. Also, the result in assay [5], in assay [6], in assay [7] and in assay [8] was inactive.

(Values after PubChem BioAssay.)
